PubChem BioAssay
Values without a mark were called inactive. The rule behind the calls is not given here.

target: Pantothenate synthetase (Mycobacterium tuberculosis (strain ATCC 25618 / H37Rv)) (UniProt P9WIL5); test: Recombinant Mtb pantothenate synthetase (PanC) inhibitors, coupled enzyme, confirmatory (AID 375); settings: coupled enzyme assay; at 10 µM, hits give high values;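 note: 0% = full reaction with vehicle and 100% = no enzyme background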
Sequence (P9WIL5 whole entry, looked up): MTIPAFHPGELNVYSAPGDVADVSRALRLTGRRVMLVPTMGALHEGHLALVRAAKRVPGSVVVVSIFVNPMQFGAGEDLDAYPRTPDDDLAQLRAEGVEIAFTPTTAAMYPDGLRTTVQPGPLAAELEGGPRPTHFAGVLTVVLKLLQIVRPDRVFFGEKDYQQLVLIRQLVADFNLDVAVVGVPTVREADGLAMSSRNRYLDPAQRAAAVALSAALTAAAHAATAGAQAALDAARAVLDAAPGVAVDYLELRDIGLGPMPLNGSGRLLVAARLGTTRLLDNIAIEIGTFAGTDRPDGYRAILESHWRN

| SMILES | inhibition [%] |
| --- | --- |
| O=C(c1cccc(C(=O)N2CCN(c3ccc(F)cc3)CC2)c1)N1CCN(c2ccc(F)cc2)CC1 | 10 |
| COc1cc(N2C(=O)CSC23C(=O)Nc2ccccc23)cc(OC)c1OC (stereo not given) | 0 |
| Cc1cccn2c(=O)c3cc(C#N)c(=O)n(CCCN4CCOCC4)c3nc12 | 0 |
| O=S(=O)(NCCc1ccccn1)c1cccs1 | 3 |
| CCOC(=O)COc1ccc(S(=O)(=O)N2CCc3ccccc3C2)cc1 | 0 |
| CC(C)COC(=O)NCC12C=CC(O1)C1C(=O)N(c3ccc(Cl)cc3)C(=O)C12 (stereo not given) | 0 |
| O=C(O)C1CCCN1c1ncnc2c1oc1ccccc12 (stereo not given) | 0 |
| Cc1ccc(C(=O)CSc2nnc(-c3cccnc3)n2N)cc1 | 5 |
| CCOC(=O)c1sc2nc(N3CCCC3)c3c(c2c1N)CC(C)(C)OC3 | 0 |
| Cc1cc(C)c2cc(CN(CC3CCCO3)C(=O)NC3CCCCC3)c(=O)[nH]c2c1 (stereo not given) | 0 |
| O=C(Nc1ccc2c(c1)OCCO2)C1CCCN(S(=O)(=O)c2cnc[nH]2)C1 (stereo not given) | 0 |
| O=C(CN1CCN(c2ncc(C(F)(F)F)cc2Cl)CC1)Nc1ccc2c(c1)OCO2 | 0 |
| CCN1CCCC1CN=Cc1c(O)n(-c2ccccc2)c(=O)c2ccccc12 (stereo not given) | 0 |
| Fc1ccc(-c2nnc(CN3CCN(c4ncc(C(F)(F)F)cc4Cl)CC3)o2)cc1 | 0 |
| Cc1ccc(CSC2=NCCN2C(=O)c2ccco2)cc1 | 0 |
| N#CC1=C(SCC(=O)NC2CCCCC2)NC(=O)CC1c1ccco1 (stereo not given) | 8 |
| Cc1ccc2c(c1)CCCN2C(=O)C1CCCO1 (stereo not given) | 5 |
| COCCNC(=O)C(c1ccncc1)N(C(=O)Cn1nnc2ccccc21)c1ccc(OC)cc1 (stereo not given) | 0 |
| CCOC(=O)C1=C(O)C(=O)N(c2ccc(S(N)(=O)=O)cc2)C1c1ccccc1 (stereo not given) | 0 |
| COC(=O)c1ccccc1NC(=O)C12CCC(C)(C(=O)O1)C2(C)C (stereo not given) | 0 |

| SMILES | inhibition [%] |
| --- | --- |
| O=C(c1ccc2c(c1)c(=O)oc1ccccc12)N1CCCCC1 | 6 |
| COCc1cc(C)c2c(N)c(C#N)sc2n1 | 1 |
| Cc1cc(C)cc(N(CC(=O)NC2CCC(C)CC2)S(=O)(=O)c2c(C)noc2C)c1 (stereo not given) | 0 |
| CC(=O)[C@@]1(O)CC[C@H]2[C@@H]3C[C@H](C)C4=CC(=O)CC[C@]4(C)[C@H]3CC[C@@]21C | 1 |
| CC(OC(=O)c1cccc(NS(C)(=O)=O)c1)C(=O)Nc1ccc(N2CCOCC2)cc1 (stereo not given) | 0 |
| COc1ccc(Cl)cc1Nc1nc(NCCO)nc(N2CCCC2)n1 | 9 |
| O=C(CN(Cc1cccs1)C(=O)CNS(=O)(=O)c1ccccc1)NCc1ccco1 | 3 |
| COCCn1c(C)cc(C(=O)COC(=O)c2ccc(N3CCCC3=O)cc2)c1C | 2 |
| Cc1ccc2[nH]cc(C(=O)CN3CCC4(CC3)OCCO4)c2c1 | 0 |
| COc1ccc(NC(=O)N2CCC(O)(c3cccnc3)CC2)c(OC)c1 | 3 |
| O=C(CNC(=O)c1cccs1)NCCN1CCN(c2ccccc2F)CC1 | 0 |
| O=C(CSc1nnnn1-c1ccccc1)Nc1ccc(Cl)cc1 | 0 |
| NC(=O)CSc1nnc(-c2cc3ccccc3o2)n1Cc1ccccc1 | 0 |
| O=S(=O)(NCCSc1ccccc1)c1cccs1 | 0 |
| COc1ccc(NCc2nnc(SCC(=O)Nc3cc(C)cc(C)c3)o2)cc1 | 0 |
| COCCOC(=O)C1=C(C)OC(N)=C(C#N)C1c1ccc2c(c1)OCO2 (stereo not given) | 0 |
| Cc1cc(C)c(OCC(=O)Nc2ccc3c(c2)OCO3)cc1C | 2 |
| S=C(c1ccc(-c2cc(Cl)ccc2Cl)o1)N1CCOCC1 | 0 |
| COc1ccc(CNC(=O)c2cnc3n(c2=O)CCS3)cc1 | 0 |
| CCOC(=O)c1c(C)oc2ccc(O)c(CN(C)C)c12 | 0 |
